Screening data as filed in PubChem BioAssay.
An excerpt weighted towards active compounds, which were near 2.4% of everything screened.
M1 ag – activates human CHRM1 receptor. P11229. CHO-K1 hM1, Fluo-8 calcium fluorescence, agonist mode; 0% DMSO, 100% acetylcholine EC100. activation, % at 3 µM. 0.33% of 360,000 active. AID 588814;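 active means activation above the run's mean compound activation plus 3 SD, cut at about 16% in these data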;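 further: peak over basal fluorescence ratio within a 140 s kinetic read after compound addition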
Target sequence (P11229 whole entry, looked up): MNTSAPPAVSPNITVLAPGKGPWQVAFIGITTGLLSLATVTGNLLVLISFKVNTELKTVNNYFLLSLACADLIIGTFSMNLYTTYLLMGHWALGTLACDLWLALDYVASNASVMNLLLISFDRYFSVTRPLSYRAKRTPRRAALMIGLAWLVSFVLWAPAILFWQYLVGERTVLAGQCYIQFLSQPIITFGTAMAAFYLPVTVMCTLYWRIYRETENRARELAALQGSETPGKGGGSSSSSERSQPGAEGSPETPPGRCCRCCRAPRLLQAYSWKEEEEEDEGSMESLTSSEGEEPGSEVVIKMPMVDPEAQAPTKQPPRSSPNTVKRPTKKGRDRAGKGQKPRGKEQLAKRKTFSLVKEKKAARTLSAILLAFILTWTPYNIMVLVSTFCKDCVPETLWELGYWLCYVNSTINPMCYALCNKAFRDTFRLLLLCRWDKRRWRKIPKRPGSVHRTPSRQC
CHO-K1 Ca antag – M1 antagonist counterscreen hit in parental CHO-K1 cells; 0.6% of 360,000 active; inhibition, % at 3 µM; ATP-induced calcium, Fluo-8 fluorescence;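 active means inhibition above a per-plate cutoff, the plate's mean sample inhibition plus 3 SD, cut at about 24% in these data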;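 further: 0% = DMSO plus EC80 ATP and 100% = DMSO alone without ATP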
CHRM1 PAM – potentiates human M1 receptor response to acetylcholine. CHO-K1 hM1, Fluo-8 calcium fluorescence, ACh EC20; 0% = ACh EC20, 100% = maximal ACh. activation, % at 3 µM. AID 588819. 0.088% of 360,000 active. P11229; in the data active means activation above about 19%, passing the limit was not always enough
CHO-K1 Ca ag – nonselective activator or artifact in parental CHO-K1 cells; AID 602248; Fluo-8 calcium fluorescence; scaled to maximal ATP response, vehicle zero; activation, % at 3 µM; 0.48% of 360,000 active; in the data active means activation above about 15%;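 further: untransfected CHO-K1 host cells lacking M1 receptor as counterscreen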
M1 antag – blocks human M1 muscarinic receptor. P11229. CHO-K1 hM1, Fluo-8 calcium fluorescence, ACh EC80 antagonist. inhibition, % at 3 µM. 1.3% of 360,000 active;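 active means percent inhibition above its own plate's cutoff, namely the mean of that plate's compound wells plus 3 SD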;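 further: peak over basal fluorescence ratio during 140 s after agonist addition; 0% = ACh EC80 plus DMSO and 100% = DMSO alone without agonist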
CHO-K1 Ca PAM – nonselective activator or artifact in parental CHO-K1 calcium assay; activation, % at 3 µM; 0.02% of 360,000 active; ATP EC20, Fluo-8 calcium fluorescence; 0% at ATP EC20, 100% at ATP max;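 active means activation above the run cutoff, the mean activation of all test compounds plus 3 SD, cut at about 40% in these data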;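 further: peak over basal fluorescence ratio in a 140 s read after ATP addition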
Numbers without * were called inactive; x = no result shown.

SMILES	M1 ag	CHO-K1 Ca antag	CHRM1 PAM	CHO-K1 Ca ag	M1 antag	CHO-K1 Ca PAM
N#C/C(=C\c1ccc(O)cc1)C(=O)NCc1cccc(Cl)c1	23.9*	-10.0	9.8	16.7*	-11.8	2.8
COC(=O)c1c(N)sc(C(C)=O)c1C	16.4*	-12.4	19.7	0.0	-0.2	18.8
CCN1/C(=C\C=C(C(C)=O)C(C)=O)Sc2ccccc21	6.5	2.6	6.1	16.7*	-11.0	5.3
Cc1c(NC(=O)/C(=C/c2cccs2)c2cccs2)c(=O)n(-c2ccccc2)n1C	-11.4	-7.4	-26.6	-0.1	53.8*	11.4
COc1cc(SC)ccc1C(=O)NCCc1c[nH]c2ccccc12	-1.6	0.4	0.7	3.4	-3.6	11.0
COc1ccc(/C=N/N2C(=N)SCC2=O)cc1	-1.3	-14.9	7.5	0.1	-15.3	10.9
COc1ccc(OCCn2cc(/C(N)=N/O)c3ccccc32)cc1	-1.2	-14.4	-0.1	2.4	5.5	13.2
CC(C)=N/N=C(/c1ccc([N+](=O)[O-])cc1)C12CN3CN(CN(C3)C1)C2	49.8*	-3.1	-26.0	0.7	19.8	19.7
O=C1c2cc(Cl)ccc2-c2c(O)cc(Cl)cc21	8.0	-3.3	-15.4	8.5	35.7*	11.8
CCOC(=O)c1cc2sccc2n1CC(=O)Nc1ccc(OC)cc1	-2.9	-7.9	-1.4	0.4	2.4	9.1
CC(=O)NCCn1c(C)cc2ccccc21	-1.5	-1.9	6.0	-0.1	-14.5	15.6
Cc1cccc2c(N=NC(=O)c3ccc(NS(=O)(=O)c4cccs4)cc3)c(O)[nH]c12	-7.4	-15.2	-23.8	0.2	37.3*	8.0
CC(C)(C)OC(=O)CNC(=O)c1[nH]cnc1C(=O)NCCCCCN	-7.2	-6.4	1.8	0.3	2.0	2.5
COc1ccc(N2CC(C(=O)N[C@@H](C)C(=O)NCCc3ccccc3)CC2=O)cc1 (stereo not given in full)	-2.5	-2.6	1.2	-0.1	1.8	-5.1
CCCCCCCCc1nc(=S)[nH][nH]1	-3.9	25.5*	10.9	0.0	-12.3	-6.4
CC(C)CNC(=O)COC(=O)C1c2ccccc2Oc2ccccc21	-4.8	-5.1	13.2	0.6	-12.9	-9.2
CCN1CCN(c2c(Cl)cccc2NC(=O)c2ccc([N+](=O)[O-])o2)CC1	-7.1	-12.9	-21.8	0.8	43.3*	21.5
Cc1cc(/C=C2/SC(=O)N(CC(=O)N3CCOCC3)C2=O)c(C)n1-c1ccccc1F	-4.5	-7.0	3.1	0.7	-5.8	26.2
O=C(Nc1cccc(F)c1)c1ccccc1	-3.3	35.5*	4.5	-0.8	-9.0	-0.2
CC(=O)c1cc2ccccc2oc1=O	-4.2	-21.1	7.0	0.2	-7.1	12.5
CNC(=S)N1CCN(c2ccc(Cl)c(Cl)c2)CC1	-1.4	3.6	-10.6	16.9*	20.7	-1.1
COc1cc(C(=O)OCC(=O)N2CCC(Cc3ccccc3)CC2)cc(OC)c1OC	-5.3	-1.3	7.1	0.9	-13.2	6.1
Cc1cccc(C(=O)Oc2ccc(/C=N/NC(=O)c3ccccc3O)cc2)c1	-2.1	5.9	-17.9	9.8	23.0	8.4
CCN1/C(=c2/s/c(=C3/C(=O)N(c4ccccc4)N=C3C)n(CC)c2=O)C=Cc2ccccc21	-3.6	6.2	5.5	5.6	-10.1	-12.6
O=C(NC(=S)N1CCN(c2nc(-c3ccccc3)cs2)CC1)c1cncc(Br)c1	-3.6	-11.7	9.3	2.5	1.2	15.8
SMILES	M1 ag	CHO-K1 Ca antag	CHRM1 PAM	CHO-K1 Ca ag	M1 antag	CHO-K1 Ca PAM
CCN(CC)CCC=C(c1cccs1)c1cccs1	-5.9	-7.3	-28.0	-0.5	95.9*	2.1
CCOc1ccc(Nc2cc(Nc3ccccc3OCC)nc(C=C(C#N)C#N)n2)cc1	-3.5	-3.5	1.6	15.5*	4.3	3.5
COCC(C)NC(=O)C1CC(=O)N(CCc2ccc(F)cc2)C1 (stereo not given)	-1.6	-7.8	5.2	0.6	-15.3	16.2
CCn1c(=O)cc(SCC(=O)Nc2cccnc2)c2ccccc21	-2.0	24.6*	-9.8	1.1	14.8	-9.2
CN(C(=O)CN1C(=O)/C(=C/c2ccccc2Cl)SC1=S)C1CCS(=O)(=O)C1 (stereo not given)	0.7	-9.9	1.7	0.4	4.1	10.1
O=C(c1ccc2c(=O)n3c(nc2c1)CCCCC3)N1CCN(C(c2ccccc2)c2ccccc2)CC1	-14.3	-29.4	-33.9	-0.4	78.9*	10.8
Cc1nn(CCCC(=O)NC2CCC(C)CC2)c(=O)c2nn(-c3ccccc3)c(C)c12 (stereo not given)	-3.7	-20.1	0.5	-0.4	-1.3	20.4
O=C(C#Cc1cccc([N+](=O)[O-])c1)c1ccccc1	-3.9	27.3*	2.1	-0.1	7.1	-1.3
CC(C)(C)C(=O)NC(=S)Nc1sc2c(c1C(N)=O)CCC2	-2.7	4.0	2.9	-0.1	2.3	-12.9
CCOC(=O)c1cc(S(=O)(=O)Nc2ccc(F)cc2F)cn1C	-4.3	-6.3	-4.5	1.1	2.6	-12.1
O=C(c1cccs1)N1CCN(C(=O)c2cccs2)C1=S	-3.5	-13.5	-0.2	0.5	-2.2	16.8
Cc1cc2nc3n(c2cc1C)CC1CC(C(=O)NCC2CC2)N(C)C31 (stereo not given)	-10.6	-4.4	-19.1	0.3	41.7*	-3.5
O=C(Nc1ccccc1C(=O)Nc1nnc(C(F)(F)F)s1)c1ccccc1	8.1	26.3*	-11.6	9.4	18.3	-10.3
CCn1c(SCC(=O)NNC(=S)Nc2ccc(C)cc2)nnc1-c1ccc(Cl)cc1	-6.0	-4.7	11.3	16.2*	-11.8	27.5
Cc1cc(Cl)ccc1NC(=S)NCc1ccc(Cl)cc1	2.0	21.1	-13.4	7.5	1.5	-2.7
CC(/C=C/C=C/c1ccccc1)=N/NC(=O)CNc1ccccc1C	-1.9	-6.9	-2.5	0.8	9.7	22.9
O=C(Nc1ccccc1)c1cccc(NC(=O)c2ccco2)c1	2.4	-4.8	6.7	10.1	-6.4	25.7
COCCn1cnnc1SCC(=O)Nc1sccc1C(N)=O	-5.0	-18.7	9.2	0.2	-11.8	7.6
O=C(Nc1c(-c2ccccc2)[nH][nH]c1=O)c1ccco1	-1.2	0.9	3.2	0.2	-24.5	-4.6
CCn1nc(C)c(CN2CCCC(C(=O)c3cccc(OC(C)C)c3)C2)c1C (stereo not given)	-10.8	-1.9	-30.9	5.7	95.3*	9.7
Cc1ccc(N=C2SC(C(=O)NCCc3ccccc3)CC(=O)N2C)cc1C (stereo not given)	-7.2	-9.3	-17.4	1.9	13.8	16.7
